The values that follow come from PubChem BioAssay (NCI).

Among the test systems are NCI-H23 lung; NCI-H226 lung; NCI-H322M lung; HOP-62 NSCLC; NCI-H460 lung; HOP-92 NSCLC; NCI-H522 lung; A549/ATCC NSCLC; 786-0 renal; COLO 205 colon.
Holding throughout (test): NCI-60 one-dose screen, 48 h (100 = growth as untreated, 0 = no growth, -100 = all killed)
Common to all, as to conditions: 10 µM unless noted

Each structure is given as a SMILES string. Compounds without any hit were thinned out: in the full panel of roughly 83,000, 20% have a hit.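 For each line, cells grew in 96-well plates with the test compound present at a single concentration for 48 hours.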 Unmarked numbers belong to inactive results. Active and inactive are the calls of the source. How the source made its calls: active means growth percent below 10; inactive means the rest.

`CC(C)N1C(=O)/C(=c2\sc3n(c2=O)C2C(NN=3)N(C)C(=O)N2C)c2ccccc21` (stereo not given): the growth in the assay on NCI-H23 lung was 74.6%; in the assay on NCI-H226 lung, 83%; with NCI-H322M lung it was 91.6%; with HOP-62 NSCLC, 74.7%; in the assay on NCI-H460 lung, 62.2%; in the assay on HOP-92 NSCLC it was 42.9%. For the same molecule, the growth was 33.9% with NCI-H522 lung, 50.8% in the assay with A549/ATCC NSCLC, 62.7% in the assay on 786-0 renal and 91.1% with COLO 205 colon.

For the molecule `CC/C(Cc1ccccc1)=C(\c1ccc(OCCCN(C)C)cc1)c1ccc(OC(=O)NCc2ccccc2)cc1`, the growth in the assay on NCI-H23 lung was 92.9%; in the assay on NCI-H226 lung, 86.4%; with NCI-H322M lung, 87.2%; with HOP-62 NSCLC, 85.7%; with NCI-H460 lung it was 7.02% (active); in the assay with HOP-92 NSCLC, 38.6%. The growth is 95.5% in the assay on NCI-H522 lung, 61.9% in the assay on A549/ATCC NSCLC, 62% in the assay on 786-0 renal and 4.67% (active) in the assay with COLO 205 colon.

`O=C1c2cccc3cccc(c23)C(=O)N1C/C=C/c1ccc2c3c(cccc13)C(=O)N(CCO)C2=O`: the growth in the assay with NCI-H23 lung was 69.6%; in the assay with NCI-H226 lung, 58.3%; with NCI-H322M lung, 62.9%; in the assay on HOP-62 NSCLC, 70.6%; with NCI-H460 lung, 72.6%; in the assay on HOP-92 NSCLC, 2.53% (active). Also, the growth in the assay on NCI-H522 lung was 89.2%; in the assay on A549/ATCC NSCLC, 81.2%; with 786-0 renal it was 84.4%; with COLO 205 colon it was 68.3%.

Consider `CCOC(=O)c1cnc2c(N=Nc3ccc(OC)cc3)c(N)nn2c1N`, for which the growth with NCI-H23 lung was 98.8%; in the assay on NCI-H226 lung it was 99.7%; in the assay on NCI-H322M lung, 97.9%; in the assay with HOP-62 NSCLC, 104%; in the assay with NCI-H460 lung, 103%; in the assay with HOP-92 NSCLC, 113%. Further, the growth in the assay on NCI-H522 lung is 86.8%; in the assay with A549/ATCC NSCLC, 95%; in the assay on 786-0 renal it was 104%; in the assay with COLO 205 colon, 106%.

With `C=Cc1cnc(Nc2ccc(OC)cc2)nc1NCCCNC(=O)C1CCC1`, the growth with NCI-H23 lung was 45.2%; with NCI-H226 lung, 46.5%; with NCI-H322M lung, 68.8%; in the assay with HOP-62 NSCLC, 40.7%; in the assay on NCI-H460 lung, 34.5%; in the assay on HOP-92 NSCLC, 55.4%. Also, the growth in the assay with NCI-H522 lung was 47.9%; in the assay with A549/ATCC NSCLC, 32.4%; in the assay with 786-0 renal, 44.3%; with COLO 205 colon, 44.8%.

As for `FC(F)(F)c1ccc(Cn2cc(CSc3nc4ccccc4s3)nn2)cc1`, the growth was 97.6% in the assay with NCI-H23 lung; 83.1% in the assay on NCI-H226 lung; 94.4% with NCI-H322M lung; 89% in the assay on HOP-62 NSCLC; 102% in the assay with NCI-H460 lung; 85.4% in the assay with HOP-92 NSCLC. The growth was 88.2% in the assay on NCI-H522 lung, 90.1% in the assay on A549/ATCC NSCLC, 98.1% in the assay on 786-0 renal and 103% with COLO 205 colon.

Regarding `N#Cc1c(-c2ccccc2)nc(SCC(O)CN2CCOCC2)nc1N1CCOCC1` (stereo not given), the growth is 81.7% in the assay with NCI-H23 lung; 80% in the assay on NCI-H226 lung; 52.3% in the assay with NCI-H322M lung; 48% with HOP-62 NSCLC; 34% in the assay on NCI-H460 lung; 30.7% with HOP-92 NSCLC. The growth was 63.3% with NCI-H522 lung, 80.3% in the assay on A549/ATCC NSCLC, 38.1% in the assay with 786-0 renal and 81.1% in the assay with COLO 205 colon.

Turning to `COc1ccc(Cn2cc(C(=O)N=Nc3c(O)[nH]c4c(C)cccc34)nn2)cc1`, the growth in the assay on NCI-H23 lung was 89.1%; in the assay on NCI-H226 lung it was 75.1%; in the assay with NCI-H322M lung, 89.6%; in the assay with HOP-62 NSCLC, 106%; in the assay on NCI-H460 lung, 73.1%; with HOP-92 NSCLC, 51.3%. The growth is 77.5% in the assay on NCI-H522 lung, 85.3% in the assay on A549/ATCC NSCLC, 43.5% in the assay with 786-0 renal and 108% with COLO 205 colon.

In the case of `O=C1Nc2ccccc2/C1=C\c1c[nH]c2ccc(Br)cc12`, the growth in the assay with NCI-H23 lung is 77.4%; in the assay on NCI-H226 lung it was 34.9%; in the assay on NCI-H322M lung, 64.2%; in the assay on HOP-62 NSCLC, 56.5%; with NCI-H460 lung it was 80.8%; with HOP-92 NSCLC it was 64.6%. Besides, the growth is 35.8% in the assay with NCI-H522 lung, 73.5% with A549/ATCC NSCLC, 109% in the assay with 786-0 renal and 57.5% in the assay with COLO 205 colon.

`CN1CCN(CCCOc2cccc3nc(Nc4ccc(F)c(F)c4)ccc23)CC1`: the growth with NCI-H23 lung was 36%; in the assay on NCI-H226 lung it was 56.2%; in the assay on NCI-H322M lung it was -13.6% (active); in the assay with HOP-62 NSCLC, 5.44% (active); with NCI-H460 lung, -26% (active); with HOP-92 NSCLC it was 0.0965% (active). Besides, the growth in the assay with NCI-H522 lung was -58.6% (active); in the assay with A549/ATCC NSCLC, 3.54% (active); with 786-0 renal, -12.3% (active); with COLO 205 colon, -82.1% (active).

Regarding `CCN(CC)CCN1C(=O)c2cccc3c(/C=C/CN4C(=O)c5cccc6cccc(c56)C4=O)ccc(c23)C1=O`, the growth in the assay with NCI-H23 lung was 98.1%; in the assay on NCI-H226 lung, 92.7%; in the assay with NCI-H322M lung, 97.4%; in the assay with HOP-62 NSCLC it was 89.5%; with NCI-H460 lung, 98.7%; with HOP-92 NSCLC, 88.1%. Further, the growth in the assay on NCI-H522 lung was 97.9%; with A549/ATCC NSCLC it was 98.8%; in the assay with 786-0 renal it was -9.45% (active); in the assay on COLO 205 colon, 80.7%.

As for `CCN1C2CCC1/C(=C\c1ccc(F)cc1)C(=O)/C2=C/c1ccc(F)cc1`, the growth was 29.2% in the assay on NCI-H23 lung; 51.6% in the assay with NCI-H226 lung; 42.9% in the assay with NCI-H322M lung; 46% in the assay on HOP-62 NSCLC; 46.4% in the assay on NCI-H460 lung; 38.1% in the assay on HOP-92 NSCLC. Further, the growth in the assay on NCI-H522 lung is 36.7%; with A549/ATCC NSCLC, 52.6%; with 786-0 renal it was 42.5%; with COLO 205 colon, 20.7%.

In the case of `CCNc1nc(O)c(/C=C2\C=Nc3ncccc32)s1`, the growth in the assay with NCI-H23 lung was -7.87% (active); in the assay with NCI-H226 lung, 10.8%; in the assay with NCI-H322M lung, 5.83% (active); with HOP-62 NSCLC, -26.5% (active); in the assay with NCI-H460 lung it was 2.41% (active); in the assay with HOP-92 NSCLC, 4.42% (active). The growth is -28.6% (active) with NCI-H522 lung, 11.1% with A549/ATCC NSCLC, 3.02% (active) in the assay with 786-0 renal and -33.3% (active) in the assay on COLO 205 colon.
